# In ChEMBL document CHEMBL3988442, “University of Dundee, Small-Polar-MMV Screening Library” (2021):
# In all, about 48,000 compounds went through this assay and about 13,000 (27%) showed an effect of 50% or more. This is one part of the list.
# Tested on: Wolbachia pipientis
# Assay: Anti-Wolbachia Cell-Based Screen
# Type: functional
# Parameters: scale not given: in the data most compounds retested in dose-response had high values
# Conditions: 5 µM
row,Compound,Percent Effect [%]
1,CCOC(=O)C1CCN(C(=O)CN2CCCC2c2ccsc2)CC1 (configuration not stated),0.9272
2,CC(C)CN1C[C@@H]2OCC(=O)N(Cc3nccn3C)[C@@H]2C1,0.1712
3,CCC(=O)N1CCc2[nH]cnc2C12CCN(C(=O)c1snnc1C)CC2,7.824
4,Cc1ncnc2c1CCN(C(=O)CN(C)C)CC2.O=C(O)C(F)(F)F,-6.566
5,Cc1[nH]c2ccccc2c1-c1ccnc(N[C@@H](C)CO)n1,114.9
6,Cc1cc(F)c(S(=O)(=O)NCCCN2CCC(O)CC2)cc1F,7.324
7,COc1nc2c(cc1C(=O)N1CCCOC(CN3CCCC3)C1)CCC2 (configuration not stated),-1.335
8,COc1ccc2c(c1)C(C(=O)N(C)CCc1scnc1C)CC(=O)N2 (configuration not stated),13.25
9,CC(C)CN1CCCn2nc(CNC(=O)NC(C)(C)C)cc2C1,-2.187
10,COc1ncccc1C(=O)N1CCCC1c1c(C)n[nH]c1C (configuration not stated),-9.272
11,Cc1nonc1C(=O)N1CC[C@@]2(O)CCN(C3CCCCC3)C[C@H]2C1,-5.278
12,CC(C)N1CCC2(CC1)CC(NS(C)(=O)=O)c1ccccc1O2.O=C(O)C(F)(F)F (configuration not stated),107.1
13,Cc1cnn(CC2CN(c3ccc(C#N)cn3)CCO2)c1 (configuration not stated),117.6
14,CS(=O)(=O)NCC1CCCN(c2ccc(C#N)cn2)C1 (configuration not stated),7.798
15,CC(=O)N1CCC(NC2(Cc3cc(C(C)(C)O)on3)COC2)CC1,1.756
16,Cn1cc(CN2C[C@H]3CCC[C@@]3(COCC3CC3)C2)cn1.O=C(O)C(F)(F)F,101.6
17,Cc1nc(C(C)(C)NC(=O)Nc2ccc(C#N)cc2)no1,2.937
18,CCn1nc(C)c2c1cnn2CC(=O)Nc1ccc(OC)cc1C,97.13
19,O=C(NCc1cccs1)c1nc2c(o1)CN(c1ncccn1)C2,0.5771
20,O=C(O)C1CCCN(c2nc3c(-c4ccccc4)csc3c(=O)[nH]2)C1 (configuration not stated),5.88
21,CC(C)NC(=O)[C@H]1C[C@@H]2[C@@H](C1)OCCN2Cc1cccs1.O=C(O)C(F)(F)F,-8.796
22,Cn1nc(C(=O)N2CCOCC2)c2c1CN(CC1CCC1)C2,98
23,COc1ccc(S(=O)(=O)NCCC(O)c2cccs2)c(C)c1 (configuration not stated),-2.091
24,CCC(=O)N1CCC2(CC1)c1nc[nH]c1CCN2S(C)(=O)=O,-5.847
25,Cc1cccc2cc(CN3CCC(N4CCCC4)CC3)c(=O)[nH]c12,-6.915

row,Compound,Percent Effect [%]
1,O=C(O)CC(O)(CC(=O)O)C(=O)O.c1ccc([C@@H]2CN(Cc3cccnc3)C[C@H]2c2cc[nH]n2)cc1,104
2,CNC(=O)C1CCCCN1C(=O)c1sc(-c2ccc(C)o2)nc1C (configuration not stated),8.745
3,Cc1cccc(CN2CCC(c3csc4nccn34)CC2)n1.O=CO,151.3
4,Cl.Fc1cccc(CN2CCC(c3cc4ncccc4cn3)CC2)c1F,64.82
5,CCC(CO)N(Cc1ccccn1)Cc1ccc(-c2ccn[nH]2)s1 (configuration not stated),0.2436
6,c1ccc(C2CN(c3ncnc4[nH]cnc34)CCO2)cc1 (configuration not stated),11.05
7,CCOC(=O)CSc1ccc(-c2nc(CC)no2)cn1,-9.081
8,CC1=C[C@@H](CC#N)[C@H](C(C)C)C[C@H]1CC(=O)N1CCN(CCO)CC1,2.953
9,Cc1ccc(C)c(NC(=O)N2CCC3(CC2)NC(=O)CC3C(=O)O)c1 (configuration not stated),-4.672
10,Cc1cnc(CNc2c(F)cccc2-n2cccn2)o1,-16.45
11,COc1ccc(CC(C)(O)CNC(=O)NCc2cccs2)cc1 (configuration not stated),-12.02
12,Cc1noc(C[C@@H]2COC[C@H]3CN(S(C)(=O)=O)C[C@@H]23)n1,-1.05
13,c1ccc(Cc2nnc([C@H]3CCN(C4CCCCC4)C3)o2)cc1,3.661
14,Cc1ccc(C(=O)N(C)CCOc2ccccc2F)c(=O)[nH]1,95.48
15,Cc1ccc2[nH]c(-c3cn(C4CCNCC4)nn3)nc2c1C,9.5
16,COc1ccc(CNCC2CCN(CC(C)O)CC2)c2ccccc12 (configuration not stated),-9.036
17,CC(C)n1cnc2c(-c3cccnc3)nc(C3CCNCC3)cc21.Cl.Cl,-47.69
18,Cl.Fc1ccc(CN2CCC(c3n[nH]c4ncccc34)CC2)cc1F,3.09
19,O=C1CC(c2ccccc2)c2cnn(C3CCCC3)c2N1 (configuration not stated),5.906
20,Cc1ccc(-c2noc([C@@H]3C[C@H](NC(=O)NC(C)C)CN3C)n2)cc1,-7.192
21,CCc1[nH]c2c(CNC(=O)[C@@H]3CCCN3C)cc(C)cc2c1C,16.75
22,COCc1cc(C[C@@H]2CC[C@H](O)[C@@H](CNCC(C)C)O2)no1,-7.367
23,CC(C)CN1CC[C@H](c2nnc(COc3ccc(F)cc3)o2)C1,3.256
24,Cn1c(C2CC2)nc2c1CCN(CC(=O)Nc1nncs1)C2,-1.4
25,CC(=O)N1CCCC1c1nc(CN(C)C(=O)C(C)C)cc(N(C)C)n1 (configuration not stated),95.56

row,Compound,Percent Effect [%]
1,COCc1nc(NC(C)Cc2cc(C)n[nH]2)c2cnn(C)c2n1 (configuration not stated),4.118
2,COc1ccc(CN2C[C@@H](CN(C)C)[C@@H](CO)C2)c(Cl)c1OC,-2.231
3,Cc1cnn(CCC(=O)Nc2cccnc2N2CCC(CO)CC2)c1,-13.92
4,CCC(C)NC(=O)c1cc(S(=O)(=O)N2CCCC2)c(C)s1 (configuration not stated),99.85
5,CC(C)NC(=O)CN(C1CC1)C(C)C1CC1 (configuration not stated),-3.628
6,Cn1cc(C(O)CNC(=O)Nc2cc(F)ccc2-n2cccn2)cn1 (configuration not stated),-4.933
7,CCCc1nc(CN(CC)C(=O)c2ccc(OC)c(OC)c2)no1,-5.69
8,Cc1cc(C(=O)NC2(C#N)CCCC2)c(C)n1-c1cccnc1,-8.526
9,O=C(NC[C@]1(O)CN(Cc2ccccc2F)C[C@H]1O)c1cscn1,81.64
10,COc1ccc(S(=O)(=O)N2CCn3cnc(COCC4CC4)c3C2)cc1,-5.165
11,CC(=O)c1cc(CN2C[C@@H](C(=O)O)[C@H](c3cccnc3)C2)cs1,-13.15
12,CN(C)CCOCc1nnc2n1CCN(Cc1ccoc1)CC2.O=C(O)C(F)(F)F.O=C(O)C(F)(F)F,88.27
13,O=C1CC[C@H](C(=O)N(Cc2cccc(Br)c2)C2CC2)N1,5.086
14,O=C(O)C(F)(F)F.O=C(c1nc2c(o1)CN(CC1CC1)C2)N1CCCC1,-4.032
15,Cc1[nH]ncc1CCCNC(=O)Nc1ccccc1,-6.052
16,Cc1ccc(C)c(CSc2nnc(C(N)C(C)C)o2)c1.Cl (configuration not stated),129.6
17,Cc1ncsc1CN1C[C@@H]2COC[C@]2(COc2ccc(C#N)cn2)C1,-4.86
18,Cc1ccc(CN2C[C@@H](C(=O)O)[C@H](c3ccccn3)C2)o1,12.21
19,CCOc1ncccc1NC(=O)NC1CCN(C(=O)C2CC2)CC1,105.1
20,CNCc1n[nH]c(=O)n1CC1CCCCC1,9.971
21,CNC(=O)CN1C(=O)CCC12CCCN(CCc1ccccc1)C2 (configuration not stated),-21.16
22,O=C(Nc1ccc(-n2cccn2)cc1)N1CCOCC(O)C1 (configuration not stated),0.445
23,CC(C)Oc1ccc(CN2CCN3CCN(C)CC3C2)cc1CO (configuration not stated),9.29
24,CCn1ccnc1C1CCN(C(=O)Nc2ccc(OC)cc2)CC1,-6.796
25,CC(C)(C)C(=O)N1CC(=O)N(Cc2ccco2)CC(O)C1 (configuration not stated),96.28

row,Compound,Percent Effect [%]
1,COc1ccc(SC(C)C(=O)N2CCC(NC(=O)C3CC3)CC2)cc1 (configuration not stated),-11.29
2,Cc1ccc(C(=O)N(C)Cc2cc(Br)cs2)cn1,108.4
3,Cn1cc(N2CCCC(Oc3ccc(F)cc3Cl)C2=O)cn1 (configuration not stated),5.607
4,CC(C)Nc1cc(N2CCN(Cc3ccccc3)C(CCO)C2)ncn1 (configuration not stated),10.47
5,O=C(COc1ccccc1Cl)N1CCCC(n2ccnc2)C1 (configuration not stated),92.71
6,Cc1nc2c(c(=O)n1C)CN(C(=O)C1CCCN(C(=O)N(C)C)C1)C2 (configuration not stated),1.11
7,CC(=O)Nc1nc(C(=O)N2CCCC2Cn2cccn2)cs1 (configuration not stated),136.5
8,CCC1CN(Cc2nnc(C3CC3)o2)CCN1CCOC (configuration not stated),-15.54
9,CCc1n[nH]c(C2CN(CC(=O)NCCc3ccsc3)CCO2)n1 (configuration not stated),-8.362
10,O=C(NCCNc1ccccn1)NC1CCCC1,1.673
11,CN(C)C(=O)c1cn[nH]c1C1CCCN1Cc1nccn1C.O=CO (configuration not stated),83.24
12,Cc1nn(C)c(N2CCOCC2)c1CNCC1CCN(C2CC2)C1 (configuration not stated),-9.16
13,CCN1CCC(CC(=O)NCc2cc(C)nn2C)CC1,-11.94
14,O=c1cc(N2CCNCC2)cnn1CCCn1cccn1,6.31
15,CCn1nnnc1-c1cccc(NC(N)=O)c1,11.47
16,COc1cccc(F)c1C(C)NC(=O)NCCc1ccc(C)nc1 (configuration not stated),1.538
17,O=C(C[C@@H]1COC[C@H]2CN(C(=O)c3cccnc3)C[C@@H]12)N1CCCC1.O=C(O)C(F)(F)F,97.49
18,CCc1n[nH]c(C2CN(C(=O)c3cnns3)CCO2)n1 (configuration not stated),-10.08
19,Cc1nnc(-c2cccc(C#N)c2)n1C1CCN(C2CC2)C1=O (configuration not stated),99.28
20,CC(NC(=O)NCCS(C)(=O)=O)c1ccc2c(c1)CCC(=O)N2 (configuration not stated),98.04
21,COc1ccc(CN2C[C@@H](O)[C@](O)(CNC(=O)c3ccccn3)C2)cc1,112
22,CCn1ccnc1CN1CCCn2nc(CNC(=O)C3CCC3)cc2C1,17.11
